Measured values published in PubChem BioAssay (NCI).
Compounds without any hit were thinned out: in the full panel of roughly 83,000, 20% have a hit.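 Single-dose data. Exposure time 48 hours. Values below 10 considered active.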 Unmarked numbers belong to inactive results. Activity calls are given as the source filed them.

Each compound was assayed on HL-60(TB) leukemia (assay: NCI-60 one-dose screen, 48 h (100 = growth as untreated, 0 = no growth, -100 = all killed)). Conditions: 10 µM unless noted.

Structure (SMILES) | growth
COc1cc2cc3c(nc2cc1OC)CCN3Cc1ccc(NC(=O)c2ccc(Cl)c(C(F)(F)F)c2)cc1 | 99.5%
COc1ccc(N/N=C/c2cn(-c3ccc(C(=O)O)cc3)nc2-c2cc3ccccc3oc2=O)cc1 | 8.19% (active)
CC(/C=N/NC(N)=S)Cc1ccc(C(C)C)cc1 (stereo not given) | 44.3%
Cc1ccccc1NC(=O)c1cc2ccccc2cc1O | 0.175% (active)
Clc1ccc(-c2cn(-c3ccccc3)c(-c3ccccc3)n2)cc1 | 47.5%
CCOC(=O)c1c(C)c2c(n1C)CSc1cc(S(=O)(=O)c3ccccc3)c(=O)[nH]c1-2 | 25% [100 µM]
Brc1ccc2c(c1)c(-c1nc(-c3c[nH]c4ncccc34)cs1)cn2CCCN1CCCCC1 | 13.3%
COC(=O)[C@@H](C)CNS(=O)(=O)N(c1cc(C(F)(F)F)cc(C(F)(F)F)c1)C1CCN(Cc2ccc(F)cc2)CC1 | 31.3%
Cn1ncc2c(=O)nc3c(-c4ccccc4)n[nH]n3c21 | 107%
Cc1nn(-c2cccc(Cl)c2)c(C)c1N=Nc1ccc(Br)cc1 | 77.9%
OCCNc1ccccc1 | 100%
O=C1c2ccccc2-c2cn(Cc3ccccc3)c3cccc(c23)C1c1cccnc1 (stereo not given) | 16.3%
NCCNc1nc2ccc(F)cc2c2c(=O)c3cc(F)ccc3sc12 | 21.2%
C=CCC(OC(C)=O)c1ccc(OC)c(OC)c1 (stereo not given) | 116%
COc1cc2c(cc1OC)CC[N+](CCC[N+](C)(C)C)=C2 | 90.1%
